These results are taken from PubChem BioAssay (NCATS).

Results filed as inconclusive are left out. Active and inactive are the calls of the source. Calls follow the shape of the dose curve; as a rule, active = well fitted cell-killing curve with a large enough effect; inconclusive = small, poorly fitted or top-dose-only effect, or effect the other way; inactive = no such curve, though single readings can be large or run the other way. Non-standard residues stand in square brackets, D forms with d. Residues, ends and D or L forms follow the SMILES beside them. Peptide text beside a SMILES is read from it. *: point of attachment. Sta = CC(C)C[C@H](N)[C@@H](O)CC(=O)O; Isovaleryl = CC(C)CC(=O)*
Potency is read from the fitted curve at half-maximal effect.

The experiment in a line: Quantitative High-Throughput drug screen in 47 multiple myeloma cell lines against the NCATS MIPE library collection: OCIMY1_PLB cell viability assay (AID 1918979). Also: nearly all actives have a fitted effect of over 35% in size. The settings on record: OCI-MY1 myeloma viability, CellTiter-Glo ATP, 48 h; series mostly up to 45.8 µM; viability: at the top concentration. An excerpt:
PI: Beverly A. Mock Ph.D.
Laboratory of Cancer Biology and Genetics,
Center for Cancer Research, National Cancer Institute,
National Institute of Health, Bethesda, Maryland
Drug resistance and disease progression are common in multiple myeloma (MM) patients, underscoring the need for new therapeutic combinations. […] We hypothesized that effective combinations would reduce MYC expression and enhance p16 activity. […] These preclinical data identify potentially useful drug combinations for evaluation in drug-resistant MM and reveal potential mechanisms of combined drug sensitivity.
Described herein is the primary MIPE qHTS used to cherrypick compounds. Validated compounds were then further tested for potential synergistic activiy.
[1] Peat TJ, Gaikwad SM, Dubois W, Gyabaah-Kessie N, Zhang S, Gorjifard S, Phyo Z, Andres M, Hughitt VK, Simpson RM, Miller MA, Girvin AT, Taylor A, Williams D, D'Antonio N, Zhang Y, Rajagopalan A, Flietner E, Wilson K, Zhang X, Shinn P, Klumpp-Thomas C, McKnight C, Itkin Z, Chen L, Kazandijian D, Zhang J, Michalowski AM, Simmons JK, Keats J, Thomas CJ, Mock BA. Drug combinations identified by high-throughput screening promote cell cycle transition and upregulate Smad pathways in myeloma. Cancer Lett. 2023 Aug 1;568:216284. doi: 10.1016/j.canlet.2023.216284. Epub 2023 Jun 24. PMID: 37356470; PMCID: PMC10408729.
SEQUENCE No. (e.g., 1, 2, 3, etc.); […] (e.g., Cells, Incubation, Reagent, etc.); VALUE and DESCRIPTION.
1; Cells; 5 uL; white, solid bottom 1536-well Greiner assay plate.
2; Compounds; 23 nL; Kalypsis pin tool (Wako USA) equipped with a 1536-well pin head to transfer to the assay plates.
3; Incubation; 48 hours; 37C incubation.
4; Reagent;5uL; CellTiter Glo (Promega).
5; Detector; 425V; Luminescence; Viewlux PerkinElmer.
NOTES (numbers refer to Sequence numbers above)
1. The cell-based screening methods employed in this study were like those previously published. Briefly, the corresponding myeloma cell lines were screened in 1,536-well plates with 500 cells, 5-uL per well for inhibition of cell viability (assessed by measuring ATP levels with CellTiterGlo).
2. NCATS MIPE 4.0 library of approved and investigational drugs were added using the Kalypsis pin tool. Wells treated with DMSO only for 100% viability and media only for 0% viability were used as controls.
3. The assay plates were covered and incubated for 48 hours in a 37C, 5% CO2 incubator with controlled humidity.
4. After 48 hours, CellTilter-GloTM luminescent substrate mix (Promega) reagent was added to the assay plate and plates we incubated for 5 min at room temperature.
5. Signal was measured as median relative luminescence units on a ViewLux (PerkinElmer) multiplate reader.
[1] Heske CM, Davis MI, Baumgart JT, Wilson K, Gormally MV, Chen L, Zhang X, Ceribelli M, Duveau DY, Guha R, Ferrer M, Arnaldez FI, Ji J, Tran HL, Zhang Y, Mendoza A, Helman LJ, Thomas CJ. Matrix Screen Identifies Synergistic Combination of PARP Inhibitors and Nicotinamide Phosphoribosyltransferase (NAMPT) Inhibitors in Ewing Sarcoma. Clin Cancer Res. 2017 Dec 1;23(23):7301-7311. doi: 10.1158/1078-0432.CCR-17-1121. Epub 2017 Sep 12. PMID: 28899971; PMCID: PMC6636827.
In general, viability refers to a read-out of living cells in per cent, often relative to untreated cells. Consider `COC1=C(OC)C(=O)C(CCCCCCCCCCO)=C(C)C1=O`, for which the “viability” value was 103% (inactive).

`O=c1ccc2ccc(O)c(O)c2o1`: the “viability” value is 101% (inactive).

For the compound `O=C1CCc2ccc(OCCCCN3CCN(c4cccc(Cl)c4Cl)CC3)cc2N1`, the “viability” value was 103% (inactive).

For `N=C(N=C(N)N)N1CCOCC1`, the “viability” value was 108% (inactive).

Regarding `O=P(O)(O)C(O)(Cn1ccnc1)P(=O)(O)O`, the “viability” value was 111% [at 23.2 µM] (inactive).

For the compound `Cc1cc(=O)oc2cc(O)ccc12`, the “viability” value was 108% (inactive).

As to `Oc1ccc(OCc2ccccc2)cc1`, the “viability” value is 108% (inactive).

With `CN(C)C(=O)COC(=O)Cc1ccc(OC(=O)c2ccc(N=C(N)N)cc2)cc1`, the “viability” value was 86.9% (inactive).

As for `Nc1ccc(S(N)(=O)=O)cc1`, the “viability” value was 120% (inactive).

With `O=c1c(O)c(-c2cc(O)c(O)c(O)c2)oc2cc(O)cc(O)c12`, the “viability” value is 98.1% (inactive).

Consider `N[C@@H](Cc1cc(I)c(Oc2cc(I)c(O)c(I)c2)c(I)c1)C(=O)O`, for which the “viability” value was 102% (inactive).

For the compound `O=C(NCCO[N+](=O)[O-])c1cccnc1`, the “viability” value is 104% (inactive).

With `Cc1ccc(NC(=O)c2ccc(CN3CCN(C)CC3)cc2)cc1Nc1nccc(-c2cccnc2)n1`, the “viability” value was 100% (inactive).

In the case of `CC(C)c1ccc2c(c1)c(SC(C)(C)C)c(CC(C)(C)C(=O)O)n2Cc1ccc(Cl)cc1`, the “viability” value was 119% (inactive).

`COC(=O)[C@H](Cc1ccccc1)NC(=O)[C@@H](N)CC(=O)O` (H-Asp-Phe-OMe): the “viability” value is 116% (inactive).

In the case of `Cc1cccc(C#Cc2ccccc2)n1`, the “viability” value was 112% (inactive).

In the case of `O=Nc1c(-c2c(O)[nH]c3cc(Br)ccc23)[nH]c2ccccc12`, the Potency is 26.4 µM (active).

For `CC(C)CC(=O)N[C@H](C(=O)N[C@H](C(=O)N[C@@H](CC(C)C)[C@@H](O)CC(=O)N[C@@H](C)C(=O)N[C@@H](CC(C)C)[C@@H](O)CC(=O)O)C(C)C)C(C)C` (Isovaleryl-VV[Sta]A[Sta]-OH), the “viability” value was 77.9% (inactive).

In the case of `CN1C(C(=O)Nc2ccccn2)=C(O)c2sccc2S1(=O)=O`, the “viability” value was 95.9% (inactive).

Turning to `O=C(O)c1cccc(-c2noc(-c3ccccc3F)n2)c1`, the “viability” value is 101% (inactive).

Take `CCOc1cc(CC(=O)N[C@@H](CC(C)C)c2ccccc2N2CCCCC2)ccc1C(=O)O`: the “viability” value was 124% (inactive).

For the compound `CC(C)[C@H](N)C(=O)OCCOCn1cnc2c(=O)[nH]c(N)nc21`, the “viability” value is 99.9% (inactive).

With `C[Se]CCC(N)C(=O)O` (stereo not given), the “viability” value is 98.5% [at 92.2 µM] (inactive).

For the compound `O=c1oc2cc(O)ccc2s1`, the “viability” value was 88% (inactive).

`CN(c1nccc(=O)[nH]1)C1CCN(c2nc3ccccc3n2Cc2ccc(F)cc2)CC1`: the “viability” value is 114% (inactive).

Regarding `CCOC(=O)C1=C(O)C(=O)N(Cc2ccccc2)C1`, the “viability” value was 106% (inactive).

For the compound `NNc1nncc2ccccc12`, the “viability” value is 114% (inactive).

Turning to `COc1cc(C(C)=O)ccc1OCCCN1CCC(c2noc3cc(F)ccc23)CC1`, the “viability” value is 98.3% (inactive).

Turning to `CNC[C@H](O)c1ccc(O)c(O)c1`, the Potency is 38.2 µM (active).

Turning to `CCCCCCCCCCCCCCCCCCCCCCO`, the “viability” value was 115% (inactive).

`COCCCOc1ccnc(CS(=O)c2nc3ccccc3[nH]2)c1C` (stereo not given): the “viability” value is 102% (inactive).

On to `Cc1cc2c(s1)Nc1ccccc1N=C2N1CCN(C)CC1`, for which the “viability” value was 113% (inactive).

Turning to `CC(C)[N+]1(C)[C@@H]2CC[C@H]1CC(OC(=O)C(CO)c1ccccc1)C2` (stereo not given in full), the “viability” value was 115% (inactive).

For the compound `Cn1c(NCCN(CCO)CCCc2ccc([N+](=O)[O-])cc2)cc(=O)n(C)c1=O`, the “viability” value was 90.7% (inactive).

`O=C(O)CCNC(=O)c1ccc(N=Nc2ccc(O)c(C(=O)O)c2)cc1`: the “viability” value is 99.3% (inactive).

In the case of `CN(C)c1ccc(O)c2c1C[C@H]1C[C@H]3[C@H](N(C)C)C(=O)C(C(N)=O)=C(O)[C@@]3(O)C(=O)C1=C2O`, the Potency is 18.7 µM (active).

On to `COc1cc(OC)c(C(=O)CCCN2CCCC2)c(OC)c1`, for which the “viability” value was 97.8% (inactive).

As for `C[C@]12CCC(=O)C=C1CC[C@@H]1[C@H]2[C@@H](O)C[C@@]2(C)[C@H]1CC[C@]2(O)C(=O)CO`, the “viability” value was 103% (inactive).

With `NS(=O)(=O)c1cc(C(=O)O)c(NCc2ccco2)cc1Cl`, the “viability” value is 109% (inactive).

For the compound `COc1ccccc1N1CCN(CCN(C(=O)C2CCCCC2)c2ccccn2)CC1`, the “viability” value was 107% (inactive).
